Potency data for 62 compounds are collected here from PubChem BioAssay AID1745849 (National Center for Advancing Translational Sciences (NCATS), 2022).

Among all 2,100 compounds or so, about 320 (15%) were called active. Inconclusive results (about 52%) are left out. Calls follow the shape of the dose curve; as a rule, active = well fitted cell-killing curve with a large enough effect; inconclusive = small, poorly fitted or top-dose-only effect, or effect the other way; inactive = flat fitted curve, though single readings scatter. Some of the results follow. Where a call stands in place of a potency, no number is given.
Potency is read from the fitted curve at half-maximal effect.

The assay is described as follows: Viability Counterscreen for CMV-Luciferase Assay of Inhibitors of ATXN expression. Also: nearly all actives have a fitted effect of over 55% in size. The conditions noted are these: HEK-293 CMV-luciferase cells viability, protease fluorescence, 24 h. An outline of the steps: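 Cells: HEK-293/CMV-luc in phenol-red-free DMEM, 2 hr settle. Cpd dose, 24 hr, 37 °C, 5% CO2. Viability: Gly-Phe-AFC 25 uM final, 30 min, fluor. Then SteadyGlo, 5 min RT, lumin.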
`COc1ccc(/C=C/C(O)=C2/C(=O)N(C)C3(C)CC2c2ccccc2O3)cc1` (configuration not stated): the Potency entry was “inactive”.

Take `COc1cccc(/C=N/n2c(N)c(S(=O)(=O)c3cccs3)c3nc4ccccc4nc32)c1OC`: the Potency was 14.1 µM (active).

Take `CC1Sc2ccc(S(=O)(=O)CCC(=O)N3CCN(c4cccc(Cl)c4)CC3)cc2NC1=O` (configuration not stated): the Potency result is “inactive”.

For the compound `COc1ccccc1C(=O)NNC(=O)c1nn(Cc2ccccc2)c(=O)c2ccccc12`, the Potency was 22.4 µM (active).

Regarding `O=C1N(c2ccccc2)C[C@@H]2C[C@@H](c3cc4ccccc4o3)N3CCC[C@@]123`, the Potency is 0.355 µM (active).

Regarding `CC1CCN(Cc2c(C(=O)N/N=C/c3cc(Cl)ccc3O)nnn2-c2nonc2N)CC1`, the Potency entry was “inactive”.

As to `Cn1c(CO)cnc1S(=O)(=O)Cc1ccc([N+](=O)[O-])cc1`, the Potency result was “inactive”.

With `COc1ccc(-c2csc(NC(=O)C3CCN(c4ncnc5sc(C)c(C)c45)CC3)n2)cc1OC`, the Potency is 8.91 µM (active).

`CCc1cc2c(N3CCN(c4nnc(CC)s4)CC3)ncnc2s1`: the Potency entry is “inactive”.

Take `Cc1noc2ncnc(N3CCN(c4cccc(Cl)c4)CC3)c12`: the Potency result was “inactive”.

Turning to `CCCCNCCCOc1cccc(Cl)c1Cl`, the Potency entry is “inactive”.

`CCOc1cc(CNCCO)cc(Br)c1OCc1ccccc1`: the Potency result was “inactive”.

For the compound `Cc1ccc(CN2CCC(c3nc4ccc(Cl)cc4[nH]3)CC2)cc1`, the Potency result was “inactive”.

For `Cc1ccc(C)c(S(=O)(=O)N2CCN(c3ncnc4sccc34)CC2)c1`, the Potency entry is “inactive”.

In the case of `O=C(NNCc1ccccc1)c1ccccc1`, the Potency entry was “inactive”.

Take `Cc1cc(C)nc(/N=C(\N)Nc2ccc(C(C)C)cc2)n1`: the Potency result is “inactive”.

In the case of `Cc1ccc(Cl)cc1-c1ccc(C=Nc2ccc(N3CCOCC3)cc2)o1`, the Potency result was “inactive”.

With `CC(C)=CCc1ccc(O)c(=O)cc1C(C)C`, the Potency result is “inactive”.

Take `CCN1CCN(C(=S)c2ccc(-c3ccccc3)cc2)CC1`: the Potency result is “inactive”.

Take `CN(CCOc1ccc(Br)cc1)CC(O)COc1ccc(C#N)cc1` (configuration not stated): the Potency entry was “inactive”.

With `CNc1ccc(Br)cc(C(=O)/C=C/c2ccc3c(c2)OCO3)c1=O`, the Potency entry is “inactive”.

In the case of `COc1cc(C(=O)OC(C)C(=O)N2CCc3ccccc3C2)ccc1OCC(=O)N1CCOCC1` (configuration not stated), the Potency result was “inactive”.

With `O=C(Nc1ccc(N2CCN(C(=O)c3ccco3)CC2)c(Cl)c1)c1c(F)c(F)c(F)c(F)c1F`, the Potency entry was “inactive”.

In the case of `O=C(CSc1nc2ncc(Br)cc2[nH]1)Nc1ccccc1-c1ccccc1`, the Potency entry was “inactive”.

For the compound `CC1(C(=O)NCc2cccc(C(F)(F)F)c2)CCN1Cc1ccc(-c2ccccc2)o1` (configuration not stated), the Potency entry was “inactive”.

Turning to `O=C1CCCC(O)=C1C=NCc1ccccc1`, the Potency entry was “inactive”.

For the compound `CC(=O)N1CCCc2cc(S(=O)(=O)N3CCCC(C(=O)N4CCN(c5cc(C)ccc5C)CC4)C3)ccc21` (configuration not stated), the Potency result was “inactive”.

`CC(C)CC(N)c1csc(NC(=O)Nc2ccccc2C(C)(C)C)n1` (configuration not stated): the Potency entry is “inactive”.

Turning to `O=C(Nc1ccccc1NC(=O)NC1CCCCC1)NC1CCCCC1`, the Potency is 20 µM (active).

For `O=C(N/N=C/c1cc(Cl)cc([N+](=O)[O-])c1O)c1cccc(S(=O)(=O)N2CCOCC2)c1`, the Potency entry is “inactive”.

Turning to `CCCCNC(=NCc1cccc(C(F)(F)F)c1)Nc1ccccc1`, the Potency entry is “inactive”.

On to `CO[C@@]12[C@@H]3N[C@@H]3CN1C1=C(C(=O)C(N)=C(C)C1=O)[C@@H]2COC(N)=O`, for which the Potency result is “inactive”.

As to `CN1C/C(=C/c2cccnc2)C(=O)/C(=C/c2cccnc2)C1`, the Potency entry was “inactive”.

In the case of `O=C(CNC(=O)c1cccc(F)c1)N/N=C/c1cc(Br)ccc1OC(=O)/C=C/c1ccco1`, the Potency entry was “inactive”.

On to `O=c1cc(-c2ccncc2)oc2c1ccc1ccccc12`, for which the Potency result was “inactive”.

Regarding `C(=N\NC(=Nc1ccccc1)c1ccccn1)/c1ccccn1`, the Potency entry is “inactive”.

In the case of `Cc1nc(Oc2ccc(S(=O)(=O)N3CCOCC3)cc2Cl)c2c3c(sc2n1)CCCC3`, the Potency result is “inactive”.

With `CCCCn1c(/C=N/Nc2nc3ccccc3[nH]2)nc2ccccc21`, the Potency entry is “inactive”.

With `COc1cc(/C=C2\SC(=O)N(CC(=O)Nc3ccccc3F)C2=O)cc(Cl)c1O`, the Potency result was “inactive”.

On to `N#CCc1nc2ccccc2c(=O)[nH]1`, for which the Potency result was “inactive”.

For the compound `Cc1cc(C)nc(NNS(=O)(=O)c2ccc(F)c(Cl)c2)n1`, the Potency entry is “inactive”.

Take `Cc1[nH]n(-c2cccc3ccccc23)c(=O)c1/C=N/NC(=O)c1cccc([N+](=O)[O-])c1`: the Potency is 11.2 µM (active).

`CCOc1ccccc1NC(=O)N1CCC(c2nc3ccccc3[nH]2)CC1`: the Potency result was “inactive”.

Consider `Cc1ccc(-c2csc(N3CCN(c4cc5c(cc4Cl)nc(-c4ccncc4)n5CCOCCO)CC3)n2)cc1`, for which the Potency result was “inactive”.

Take `O=C(Nc1nc(-c2ccccc2)cs1)c1ccccc1NS(=O)(=O)c1ccc(F)cc1`: the Potency is 3.16 µM (active).

Take `CCN1CCN(CCNC(=O)c2ccc(/C=C3/Sc4ccccc4N(Cc4cccc(C)c4)C3=O)cc2)CC1`: the Potency result is “inactive”.

`Cc1cc(=O)oc2c1c(C)nn2-c1cccc(Cl)c1`: the Potency result was “inactive”.

`Cn1c(SCC(=O)N/N=C/c2ccc([N+](=O)[O-])s2)nnc1-c1ccc(Cl)cc1`: the Potency is 10 µM (active).

For the compound `O=C1C=C(Nc2ccccc2O)c2ccccc2C1=O`, the Potency was 20 µM (active).

Take `CCc1ccc(CNC(=O)c2cc3c(C)nc4ccccc4c3o2)cc1`: the Potency entry was “inactive”.

`CC(O)(c1ccccc1)c1nc(-c2ccncc2)cs1` (configuration not stated): the Potency entry is “inactive”.

On to `COc1cc2nc(N(C)C)nc(N)c2cc1OC`, for which the Potency is 25.1 µM (active).

As for `Cc1ccccc1C(=O)N/N=C/c1ccc([N+](=O)[O-])s1`, the Potency is 22.4 µM (active).

Consider `Cc1cc(C)c2c(c1)/C(=C/C(=O)c1ccc(Br)s1)C(=O)N2`, for which the Potency is 3.16 µM (active).

On to `COc1ccc(CNCCC(c2ccc(OC(C)C)cc2)c2ccccc2OC)cc1` (configuration not stated), for which the Potency entry is “inactive”.

In the case of `Cc1cc(C)c(S(=O)(=O)/N=C2\C=C(Nc3ccc(C(=O)O)cc3)C(=O)c3ccccc32)c(C)c1`, the Potency was 2 µM (active).

As to `COc1ccc2nc(NC(=O)C3CCN(S(=O)(=O)c4cccs4)CC3)sc2c1`, the Potency entry was “inactive”.

For `O=C(Cc1coc2cc3c(cc12)CCC3)OCC(=O)N1CCCC1=O`, the Potency entry was “inactive”.

For `NS(=O)(=O)c1ccc(Sc2nc3ccccc3s2)c([N+](=O)[O-])c1`, the Potency entry is “inactive”.

Regarding `CN1CCC(N(C)C(=O)c2ccc(Cl)c(S(=O)(=O)N3CCc4ccccc43)c2)CC1`, the Potency entry was “inactive”.

`COc1cccc(CN(C)C(=O)c2ccc(OCC(=O)Nc3cccc(C(F)(F)F)c3)c(OC)c2)c1`: the Potency is 17.8 µM (active).

With `COc1ccc2c(-c3ccc(S(N)(=O)=O)cc3)c(-c3ccc(S(C)(=O)=O)cc3)sc2c1`, the Potency result is “inactive”.
